From PubChem
A selection: hits, their analogues and other compounds. The true share with any hit is near 2.3%.
Pol iota inh = DNA polymerase iota (human) inhibition | Q9UNA4 | Pol iota fluorescent replication assay, 10 min | Potency, µM (series often up to 115 µM), without a hit: at the top dose activity, negative = inhibition, hits mostly inhibitors | actives 1% (n = 390,000) | AID 588590; also: potency is read from the fitted curve at half-maximal effect
Target sequence (Q9UNA4 whole entry, looked up): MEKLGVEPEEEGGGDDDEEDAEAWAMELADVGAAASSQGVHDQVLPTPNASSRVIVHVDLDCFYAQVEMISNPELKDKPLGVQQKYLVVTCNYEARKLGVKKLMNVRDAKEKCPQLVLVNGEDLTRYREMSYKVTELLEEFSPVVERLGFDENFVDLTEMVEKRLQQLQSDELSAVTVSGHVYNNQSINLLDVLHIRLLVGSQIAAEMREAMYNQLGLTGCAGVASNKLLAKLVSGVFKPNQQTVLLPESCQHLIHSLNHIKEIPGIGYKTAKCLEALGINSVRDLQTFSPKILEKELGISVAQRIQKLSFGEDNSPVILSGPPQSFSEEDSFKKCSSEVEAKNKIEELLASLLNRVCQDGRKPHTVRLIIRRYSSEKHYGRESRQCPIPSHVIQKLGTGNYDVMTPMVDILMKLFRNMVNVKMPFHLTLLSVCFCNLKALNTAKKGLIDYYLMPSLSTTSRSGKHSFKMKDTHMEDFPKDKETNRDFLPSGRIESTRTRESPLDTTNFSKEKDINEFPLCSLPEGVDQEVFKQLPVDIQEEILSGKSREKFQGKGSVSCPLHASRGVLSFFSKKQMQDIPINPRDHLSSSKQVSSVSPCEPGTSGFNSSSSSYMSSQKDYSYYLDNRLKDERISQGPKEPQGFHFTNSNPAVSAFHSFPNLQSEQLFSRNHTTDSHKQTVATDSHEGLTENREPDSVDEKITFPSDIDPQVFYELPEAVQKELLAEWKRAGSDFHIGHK
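Fluorescent replication assay read twice, at 0 min and 10 min after adding 50 nM (final) substrate. Enzyme (10 nM) and compounds were first incubated 15 min at room temperature; enzyme-free buffer wells were negative controls.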
Pol kappa inh-1 = blocks human DNA polymerase kappa activity. Q9UBT6. actives 0.53% (n = 400,000). Potency, µM (titrated, usually from 107 µM), without a hit: at the top dose activity, negative = inhibition, most hits filed as inhibitors. purified Pol kappa, fluorescent DNA synthesis assay, 10 min. AID 588579; also: potency is read from the fitted curve at half-maximal effect; % is scaled to controls: 0 for no effect and ±100 for the full control effect
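First, compounds were pin-transferred onto 10 nM Pol kappa. After 15 min at room temperature, substrate was added to 50 nM final. Fluorescence was then measured kinetically at 0 and 10 min.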
WRN helicase inh = inhibitors of human WRN helicase | AID 651768 | Q14191 | WRN helicase unwinding, fluorescent forked duplex, kinetic | Potency, µM (highest dose often 114 µM), inactives show at the top dose activity change, negative = inhibition, usual class: inhibitors | actives 0.46% (n = 360,000); also: potency is read from the fitted curve at half-maximal effect; % is scaled to controls: 0 for no effect and ±100 for the full control effect; nearly all actives have a fitted effect of over 55% in size
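Screening of the MLSMR collection measured strand separation of a quenched forked DNA duplex (100 nM) by 20 nM WRN with 2 mM ATP, all final. Compounds were preincubated with enzyme 15 min at room temperature.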
Pol eta inh-1 = inhibitors of human DNA polymerase eta. recombinant Pol eta, fluorescent DNA replication assay. AID 588591. Q9Y253. actives 1.2% (n = 390,000). Potency, µM (series often up to 114 µM), for inactives: at the top dose activity change, negative = inhibition, most hits filed as inhibitors; also: potency is read from the fitted curve at half-maximal effect; % is scaled to controls: 0 for no effect and ±100 for the full control effect
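Pol eta at 10 nM preincubated with compounds 15 min at room temperature; reaction started with fluorescent substrate (50 nM final) and read kinetically at 0 and 10 min.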
POLB inh = blocks human DNA polymerase beta activity; actives 1.3% (n = 340,000); AID 485314; Potency, µM (highest dose often 114 µM), for the others: at the highest dose activity change, negative = inhibition, actives largely listed as inhibitors; Pol beta primer extension/strand displacement, fluorescence kinetic; also: potency is read from the fitted curve at half-maximal effect; % is scaled to controls: 0 for no effect and ±100 for the full control effect
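Homogeneous kinetic assay of primer extension and strand displacement by 10 nM Pol beta, preincubated 15 min at room temperature with compound before 50 nM substrate (final) was added. Read at 0 and 10 min; four-parameter Hill fit.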
GALK confirm = galactokinase (human) inhibition, confirmation; shares compounds with Pol eta inh-1; purified GALK, Kinase-Glo ATP depletion luminescence; Potency, µM (titrated, usually from 115 µM), inactives show top-dose activity, negative = inhibition, hits mostly inhibitors; actives 70% (n = 150)
GALK redox cs = generates H2O2 by redox cycling, flagging GALK artifacts; shares compounds with Pol eta inh-1; Phenol red-HRP H2O2 redox cycling, absorbance 600 nm; Potency, µM (titrated, usually from 115 µM), without a hit: top-dose activity change, negative = H2O2 signal, most hits filed as inhibitors; actives 40% (n = 150); AID 2035
HEK293 viability = counter-screen for GALK inhibitors: HEK293 cell cytotoxicity; HEK-293 viability, ATP luminescence (CellTiter-Glo), 24/48 h; AID 2547; actives 10% (n = 170); shares compounds with Pol eta inh-1; Potency, µM (top dose mostly 46.1 µM), for inactives: at the highest dose activity change, negative = cytotoxicity, hits mostly inhibitors; also: potency is read from the fitted curve at half-maximal effect; % is scaled to controls: 0 for no effect and ±100 for the full control effect
Pol kappa inh-2 = Pol kappa (human) inhibition, cherry-pick confirmation. Potency, µM, actives largely listed as inhibitors. AID 720501. shares compounds with Pol eta inh-1. actives 76% (n = 920). purified Pol-kappa, fluorescent strand-displacement substrate; also: potency is read from the fitted curve at half-maximal effect
Pol eta inh-2 = confirmation of human DNA polymerase eta inhibitors | shares compounds with Pol eta inh-1 | Pol eta primer extension, TAMRA/BHQ fluorescence, 10 min | Potency, µM, actives largely listed as inhibitors | actives 64% (n = 2,600); also: potency is read from the fitted curve at half-maximal effect
* marks the source's active call; other numbers are inactive results; [ ] = remark or other dose. Calls follow the shape of the dose curve; as a rule, active = well fitted curve in the direction sought with a large enough effect; inconclusive = small, poorly fitted or top-dose-only effect, or another doubt; inactive = no such curve, though single readings can be large; an effect the other way counts as inactive or inconclusive.

Screening COCCN(C(=O)COC(=O)c1cc2c(s1)CCCC2)c1c(N)n(Cc2ccccc2)c(=O)[nH]c1=O returned Pol iota inh 50µM*, Pol kappa inh-1 inconclusive, WRN helicase inh -16%[11.6 µM], Pol eta inh-1 45µM* and Pol eta inh-2 inconclusive.
For CCCC(=O)C1=C(c2cccc(OC)c2)N(C(=O)CCC)n2c(C)nnc2S1 the results were Pol iota inh 41%, Pol kappa inh-1 -1%[60.1 µM], Pol eta inh-1 -12% and POLB inh 5%.
Screening COc1ccc(/C=C2\SC(=O)N(CCCC(=O)Nc3ccc(C(=O)O)cc3)C2=O)cc1 returned WRN helicase inh 3% and Pol eta inh-1 -2%.
For O=C(CC(C(=O)O)n1ccnc1)c1ccc(Cl)cc1 (centres undefined) the results were Pol iota inh inconclusive and Pol kappa inh-1 5%.
Screening CCN(CC)C(=O)CSC1=N/C(=C/c2ccco2)C(=O)N1c1ccc(OC)c(Cl)c1 returned Pol iota inh -16%, Pol kappa inh-1 -12%, WRN helicase inh -24%, Pol eta inh-1 inconclusive and POLB inh inconclusive.
CSc1ccccc1NC(=O)c1cc2ncc(Br)cn2n1 was read as Pol iota inh -83%, Pol kappa inh-1 inconclusive, WRN helicase inh -18%[57.1 µM], Pol eta inh-1 45µM*, POLB inh inconclusive and Pol eta inh-2 inconclusive.
`CC(/C=C\c1ccccc1)=C/C(=O)O` gave Pol iota inh 136%, Pol kappa inh-1 3%, WRN helicase inh -7%, Pol eta inh-1 -6% and POLB inh -6%.
Screening COC(=O)C1=C(C)N=C2SC(C#N)=C(N)N2C1c1ccc(OC)cc1 (centres undefined) returned Pol iota inh -3%, Pol kappa inh-1 -4%, WRN helicase inh -15%, Pol eta inh-1 -11% and POLB inh 0%.
Cc1ccc(C2C(/C=C3/SC(=S)NC3=O)=C(c3cccs3)Oc3ccccc32)cc1 (centres undefined) was read as Pol iota inh inconclusive, Pol kappa inh-1 inconclusive, WRN helicase inh 79µM*, Pol eta inh-1 71µM*, POLB inh 32µM*, Pol kappa inh-2 inconclusive and Pol eta inh-2 inconclusive.
`CCn1c(=O)c2cc(C(=O)NCCCN3CCN(c4ccc(F)cc4)CC3)sc2c2ccccc21` gave Pol iota inh 0%, Pol kappa inh-1 -4%, Pol eta inh-1 -5% and POLB inh 10%.
COc1ccc(CC(=O)NNS(=O)(=O)c2cccc([N+](=O)[O-])c2)cc1OC was read as Pol iota inh 19%, Pol kappa inh-1 10%, WRN helicase inh 0%, Pol eta inh-1 -11% and POLB inh 29%.
`C[C@@H]1[C@H](c2ccccc2)OCCS(=O)(=O)N1Cc1ccccc1F` gave Pol iota inh 18% and Pol kappa inh-1 2%.
CC(C)(C)C(=O)Nc1ccc2c(c1)C(=O)C(=O)c1ccccc1-2 was read as Pol iota inh 1.4µM*, Pol kappa inh-1 4% and HEK293 viability 5.6µM*.
Screening O=C(COC(=O)c1ccc(S(=O)(=O)NCc2ccco2)cc1)Nc1ccccc1 returned Pol iota inh 35%, Pol kappa inh-1 -16%, WRN helicase inh -6% and Pol eta inh-1 -15%.
`CC(C)Cn1c(N)c(C(=O)COC(=O)C2Cc3ccccc3CN2S(C)(=O)=O)c(=O)n(C)c1=O` (centres undefined) gave Pol iota inh 45µM*, Pol kappa inh-1 inconclusive, WRN helicase inh inconclusive, Pol eta inh-1 22µM*, Pol kappa inh-2 inconclusive and Pol eta inh-2 inconclusive.
`C[N+]1(CC(=O)c2ccc(O)c(O)c2)CCOCC1` gave Pol iota inh inconclusive and Pol kappa inh-1 -19%.
CCOc1ccc(C(=O)c2cn(CC(=O)Nc3cc(OC)cc(OC)c3)c3ccc(F)cc3c2=O)cc1 was read as Pol iota inh inconclusive, Pol kappa inh-1 -15%, Pol eta inh-1 inconclusive, POLB inh 14µM* and Pol kappa inh-2 inconclusive.
For Nc1cc(C(=O)OCC(=O)NCc2ccco2)ccc1Cl the results were Pol iota inh inconclusive, Pol kappa inh-1 -27%, WRN helicase inh -21%[57.1 µM], Pol eta inh-1 18µM*, POLB inh inconclusive and Pol eta inh-2 inconclusive.
Screening Cc1cc(C)n(-c2nc(NC(C)C)nc(NC(C)(C)C)n2)n1 returned Pol iota inh 28% and Pol kappa inh-1 -4%.
For COc1ccc(CC(=O)N/N=C/c2ccc(-c3cccc(C(=O)O)c3)o2)cc1OC the results were Pol iota inh inconclusive, Pol kappa inh-1 79µM*, WRN helicase inh -10%, Pol eta inh-1 10µM*, POLB inh 13µM*, Pol kappa inh-2 12* and Pol eta inh-2 19*.
`COCCn1c(SCC(=O)Nc2sc(C)c(C)c2C#N)nnc1-c1ccc(OC)cc1` gave Pol iota inh 4%, Pol kappa inh-1 -7%, WRN helicase inh -2%, Pol eta inh-1 -8% and POLB inh 0%.
For COc1ccc(OCCCC(=O)OCC(=O)Nc2ncc(Cl)cc2Cl)cc1 the results were Pol iota inh inconclusive, Pol kappa inh-1 -31%, WRN helicase inh inconclusive, Pol eta inh-1 40µM*, Pol kappa inh-2 inconclusive and Pol eta inh-2 85*.
